Assay results from PubChem BioAssay AID1159580 (chemical genetic matrix, 2015).
The campaign covered roughly 5,500 compounds. About 2,000 (36%) were called active. About 18% were inconclusive and are not listed. Cut-off read from the data, not from the text of the source: active = normalized growth mostly below about 0.91 (no sharp cut-off); inconclusive = no clear call, values can overlap the other calls; inactive = mostly above about 0.92. Some of the results follow.

Assay: chemical genetic growth profiling, strain panel (AID 1159580);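 note: tested at 20 µM; growth read once vehicle control cultures reached saturation at 30 °C; 1 = growth at the plate median or of vehicle wells; lower values mean less growth of the strain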
Conditions: S. cerevisiae deletion strains, growth OD
[1] = locus YAL021C, strain ccr4, hits give low values
[2] = locus YAL026C, strain drs2, hits give low values
[3] = locus YAL030W, strain snc1, hits give low values
[4] = locus YBL061C, strain skt5, hits give low values
[5] = locus YBR009C, strain hhf1, hits give low values
[6] = locus YBR023C, strain chs3, hits give low values
[7] = locus YBR171W, strain sec66, hits give low values
[8] = locus YBR231C, strain swc5, hits give low values
[9] = locus YBR279W, strain paf1, hits give low values
[10] = locus YCL011C, strain gbp2, hits give low values
[11] = locus YCL016C, strain dcc1, hits give low values
[12] = locus YCL069W, strain vba3, hits give low values
[13] = locus YCR088W, strain abp1, hits give low values
[14] = locus YDL005C, strain med2, hits give low values
[15] = locus YDL040C, strain nat1, hits give low values
[16] = locus YDR001C, strain nth1, hits give low values
[17] = locus YDR069C, strain doa4, hits give low values
[18] = locus YDR137W, strain rgp1, hits give low values
[19] = locus YDR159W, strain sac3, hits give low values
[20] = locus YDR297W, strain sur2, hits give low values
[21] = locus YDR334W, strain swr1, hits give low values
[22] = locus YDR335W, strain msn5, hits give low values
[23] = locus YDR392W, strain spt3, hits give low values
[24] = locus YEL003W, strain gim4, hits give low values
[25] = locus YEL037C, strain rad23, hits give low values
[26] = locus YEL061C, strain CIN8 (second series), hits give low values
[27] = locus YER015W, strain faa2, hits give low values
[28] = locus YER016W, strain bim1, hits give low values
[29] = locus YER111C, strain swi4, hits give low values
[30] = locus YER155C, strain BEM2 (second series), hits give low values
[31] = locus YFR010W, strain ubp6, hits give low values
[32] = locus YGL167C, strain pmr1, hits give low values
[33] = locus YGL173C, strain kem1, hits give low values
[34] = locus YGL227W, strain vid30, hits give low values
[35] = locus YGL240W, strain doc1, hits give low values
[36] = locus YGL253W, strain hxk2, hits give low values
[37] = locus YHR013C, strain ard1, hits give low values
[38] = locus YHR027C, strain rpn1, hits give low values
[39] = locus YHR030C, strain SLT2, hits give low values
[40] = locus YHR079C, strain IRE1, hits give low values
[41] = locus YHR142W, strain chs7, hits give low values
[42] = locus YJL092W, strain hpr5, hits give low values
[43] = locus YJL095W, strain BCK1 (second series), hits give low values
[44] = locus YJL095W, strain BCK1, hits give low values
[45] = locus YJL115W, strain asf1, hits give low values
[46] = locus YJL129C, strain trk1, hits give low values
[47] = locus YJL154C, strain vps35, hits give low values
[48] = locus YJL164C, strain tpk1, hits give low values
[49] = locus YJL166W, strain qcr8, hits give low values
[50] = locus YJL187C, strain SWE1, hits give low values
[51] = locus YJR066W, strain TOR1, hits give low values
[52] = locus YKL160W, strain elf1, hits give low values
[53] = locus YKR026C, strain gcn3, hits give low values
[54] = locus YKR091W, strain srl3, hits give low values
[55] = locus YLL001W, strain dnm1, hits give low values
[56] = locus YLL026W, hits give low values
[57] = locus YLL041C, strain sdh2, hits give low values
[58] = locus YLR027C, strain aat2, hits give low values
[59] = locus YLR113W, strain HOG1, hits give low values
[60] = locus YLR221C, strain rsa3, hits give low values
[61] = locus YLR258W, strain gsy2, hits give low values
[62] = locus YLR262C, strain YPT6 (second series), hits give low values
[63] = locus YLR320W, strain mms22, hits give low values
[64] = locus YLR342W, strain FKS1, hits give low values
[65] = locus YLR357W, strain rsc2, hits give low values
[66] = locus YLR370C, strain arc18, hits give low values
[67] = locus YLR384C, strain iki3, hits give low values
[68] = locus YML120C, strain ndi1, hits give low values
[69] = locus YMR058W, strain fet3, hits give low values
[70] = locus YMR125W, strain sto1, hits give low values
[71] = locus YMR129W, hits give low values
[72] = locus YMR205C, strain PFK2, hits give low values
[73] = locus YMR231W, strain pep5, hits give low values
[74] = locus YNL071W, strain lat1, hits give low values
[75] = locus YNL183C, strain NPR1, hits give low values
[76] = locus YNL209W, strain ssb2, hits give low values
[77] = locus YNL248C, strain rpa49, hits give low values
[78] = locus YNL322C, strain KRE1 (second series), hits give low values
[79] = locus YNR049C, strain mso1, hits give low values
[80] = locus YOR001W, strain rrp6, hits give low values
[81] = locus YOR070C, strain gyp1, hits give low values
[82] = locus YOR080W, strain dia2, hits give low values
[83] = locus YOR083W, strain WHI5, hits give low values
[84] = locus YOR106W, strain vam3, hits give low values
[85] = locus YOR231W, strain MKK1, hits give low values
[86] = locus YOR265W, strain rbl2, hits give low values
[87] = locus YOR270C, strain vph1, hits give low values
[88] = locus YOR290C, strain snf2, hits give low values
[89] = locus YPL051W, strain arl3, hits give low values
[90] = locus YPL078C, strain atp4, hits give low values
[91] = locus YPL106C, strain sse1, hits give low values
[92] = locus YPL240C, strain hsp82, hits give low values
[93] = locus YPL256C, strain CLN2, hits give low values

Measured: normalized growth

Nc1nc(F)nc2c1ncn2[C@@H]1O[C@H](COP(=O)(O)O)[C@@H](O)[C@@H]1O
inactive: [1] 0.989 | [2] 0.999 | [3] 1 | [4] 0.997 | [5] 1.01 | [6] 0.999 | [7] 1 | [8] 0.999 | [9] 1 | [10] 0.994 | [11] 0.997 | locus YCL061C, strain MRC1, hits give low values 0.989 | [12] 0.993 | [13] 0.992 | [14] 0.984 | [15] 0.997 | [16] 0.993 | [17] 0.997 | [18] 1 | [19] 0.985 | locus YDR195W, strain ref2 0.968 | [20] 1.01 | [21] 0.991 | [22] 0.997 | [23] 0.976 | [24] 0.995 | [25] 0.993 | [26] 0.994 | [27] 0.995 | [28] 0.993 | [29] 1 | [30] 0.993 | [31] 1.01 | [32] 0.989 | [33] 1 | [34] 0.992 | [35] 0.984 | [36] 0.998 | [37] 0.99 | [38] 0.986 | [39] 1.03 | [40] 1.04 | [41] 0.991 | [42] 0.982 | [43] 0.994 | [44] 0.993 | [45] 0.991 | [46] 0.994 | [47] 0.998 | [48] 0.982 | [49] 1 | [50] 0.989 | [51] 0.967 | [52] 1 | [53] 0.977 | [54] 0.997 | [55] 0.987 | [56] 0.989 | [57] 0.997 | [58] 1 | [59] 0.979 | [60] 1 | [61] 0.992 | [62] 1 | [63] 0.968 | [64] 0.999 | [65] 0.994 | [66] 0.998 | [67] 0.982 | [68] 1.01 | [69] 1 | [70] 0.981 | [71] 1.01 | [72] 0.975 | [73] 0.995 | [74] 0.995 | [75] 0.96 | [76] 1 | [77] 0.996 | [78] 0.99 | [79] 0.995 | [80] 1 | [81] 1 | [82] 0.989 | [83] 1 | [84] 1.02 | [85] 1.04 | [86] 1 | [87] 0.977 | [88] 0.979 | [89] 1 | [90] 0.991 | [91] 1 | [92] 1.01 | [93] 1.03

COC(=O)[C@H](c1ccccc1Cl)N1CCc2sccc2C1
inactive: [1] 0.993 | [2] 0.99 | [3] 0.982 | [4] 0.994 | [5] 0.989 | [6] 0.981 | [7] 0.973 | [8] 0.998 | [9] 0.986 | [10] 0.968 | [11] 0.993 | [12] 0.991 | [13] 0.976 | [14] 0.991 | [15] 0.961 | [16] 0.985 | [17] 1.01 | [18] 0.912 | [19] 0.987 | locus YDR195W, strain ref2 0.971 | [20] 0.983 | [21] 0.995 | [22] 1.01 | [23] 0.984 | [24] 0.969 | [25] 0.981 | [26] 0.98 | [27] 0.986 | [28] 0.98 | [29] 0.972 | [30] 0.97 | [31] 1 | [32] 0.967 | [33] 0.979 | [34] 0.988 | [35] 0.989 | [36] 1 | [37] 1.07 | [38] 0.987 | [39] 0.961 | [40] 0.956 | [41] 1.01 | [42] 0.98 | [43] 0.983 | [44] 0.98 | [45] 1 | [46] 0.959 | [47] 0.97 | [48] 0.976 | [49] 0.991 | [50] 0.984 | [51] 0.982 | [52] 0.988 | [53] 1 | [54] 0.983 | [55] 1.01 | [56] 0.977 | [57] 0.991 | [58] 0.983 | [59] 0.932 | [60] 0.992 | [61] 0.982 | [62] 0.95 | [63] 0.963 | [64] 0.982 | [65] 1.09 | [66] 0.975 | [67] 0.975 | [68] 0.961 | [69] 0.989 | [70] 0.993 | [71] 0.979 | [72] 0.971 | [73] 0.995 | [74] 0.968 | [75] 0.941 | [76] 0.998 | [77] 1.07 | [78] 0.981 | [79] 0.978 | [80] 1 | [81] 0.986 | [82] 0.994 | [83] 0.981 | [84] 1.03 | [85] 0.938 | [86] 0.985 | [87] 1.02 | [88] 1.02 | [89] 0.992 | [90] 0.996 | [91] 0.987 | [92] 0.986 | [93] 0.894
